# The source made the active and inactive calls. How the source made its calls: active means hit-call score of the fitted dose curve at least 0.9, where 1 is the maximum; inactive means score below 0.9.
# Columns and labels:
# [1] = ATG_CRE_CIS: Attagene CIS-FACTORIAL HepG2 Assay for human cAMP Responsive Element (CRE) binding protein 3 (AID 2282926); conditions: HepG2 CRE cis-reporter, Attagene multiplexed mRNA; actives raise or lower the signal
# In short: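 Multiplexed transcription-unit reporters transfected into HepG2; 24 h dosing; RT-PCR/capillary electrophoresis fluorescence read-out; bidirectional fit vs DMSO.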
# [2] = biological target: CCAAT/enhancer-binding protein beta (Homo sapiens) (UniProt P17676); assay: ATG_C_EBP_CIS: Attagene CIS-FACTORIAL HepG2 Assay for human CCAAT/Enhancer Binding Protein (C/EBP) beta (AID 2282927); conditions: HepG2 Attagene cis-factorial transcription factor reporter; actives raise or lower the signal
# In short: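 HepG2 transiently transfected with multiplexed reporter units under cis-regulatory promoters reporting endogenous C/EBPb activity. After 24 h exposure, reporter mRNA assayed by RT-PCR, fluorescent labelling, HpaI digestion and capillary electrophoresis; bidirectional fitting versus DMSO.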
# [3] = ATG_CMV_CIS: Attagene CIS-FACTORIAL HepG2 Assay for human CMV (Internal Marker) (AID 2282928); conditions: HepG2 CMV promoter reporter, transcription factor profiling; actives raise or lower the signal;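 further: endpoint acts as a background internal control marker rather than a target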
# In short: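 Cell system: HepG2, transiently transfected multiple reporter units under cis promoters. Exposure: 24 h. Detection: RT-PCR, FAM labeling, HpaI digestion, capillary electrophoresis. Analysis: bidirectional, DMSO baseline.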
# [4] = ATG_DR4_LXR_CIS: Attagene CIS-FACTORIAL HepG2 Assay for human Liver X Receptor (LXR), DR4 submotif (AID 2282929); conditions: HepG2 Attagene DR4 cis-reporter, mRNA transcription; actives raise or lower the signal
# In short: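 Fluorescence intensity of labelled reporter cDNA fragments, separated by capillary electrophoresis, gives the signal. HepG2 cells bearing cis-regulated reporter constructs were treated 24 h; activity fitted bidirectionally relative to DMSO negative control.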
# [5] = biological target: Aryl hydrocarbon receptor (Homo sapiens) (UniProt P35869); assay: ATG_Ahr_CIS: Attagene CIS-FACTORIAL HepG2 Assay for human Aryl Hydrocarbon Receptor (Ahr) (AID 2282930); conditions: HepG2 AhR cis-factorial reporter transcription; actives raise or lower the signal
# In short: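 HepG2 cells transiently transfected with cis-element-driven multiplexed reporter units; endogenous AhR activity read as reporter mRNA 24 h after dosing, via RT-PCR, 6-FAM labelling, HpaI digestion and capillary electrophoresis. Bidirectional fit relative to DMSO.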
# [6] = ATG_AP_1_CIS: Attagene CIS-FACTORIAL HepG2 Assay for human Activator Protein 1 (AP-1) (AID 2282931); conditions: HepG2 Attagene cis-factorial AP-1 reporter mRNA; actives raise or lower the signal
# In short: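 Multiplexed HepG2 reporter assay, 24 h dosing. mRNA induction detected by RT-PCR plus capillary electrophoresis. Activity fitted in both directions against DMSO.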
# [7] = ATG_AP_2_CIS: Attagene CIS-FACTORIAL HepG2 Assay for human Activator Protein 2 (AP-2) (AID 2282932); conditions: HepG2 AP-2 cis-reporter, Attagene transcription factor profiling; actives raise or lower the signal
# In short: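 Multiplexed mRNA reporter assay in HepG2: cis-regulated units report endogenous factor activity after 24 h treatment. Fluorescence from capillary electrophoresis of RT-PCR products gives the signal, with DMSO as baseline.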
# [8] = ATG_BRE_CIS: Attagene CIS-FACTORIAL HepG2 Assay for human Bone Morphogenetic Protein (BMP) Response Element (BRE) (AID 2282933); conditions: HepG2 BMP response element reporter, Attagene transcription factor profiling; actives raise or lower the signal
# In short: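 Fluorescence-labelled reporter cDNA fragments, separated by capillary electrophoresis, gave the signal for this component of a 52-readout multiplex. HepG2 cells were transfected, exposed to chemicals for 24 h, and compared with DMSO using bidirectional fitting.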
# [9] = biological target: Transcription factor E2F1 (Homo sapiens) (UniProt Q01094); assay: ATG_E2F_CIS: Attagene CIS-FACTORIAL HepG2 Assay for human E2F Transcription Factor 1 (AID 2282935); conditions: HepG2 Attagene cis-reporter, E2F reporter RNA transcripts; actives raise or lower the signal
# In short: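 Measures reporter transcript levels via RT-PCR with capillary electrophoresis detection in HepG2 cells harboring cis-regulated reporter units; 24 h post-dose; bidirectional curve fitting with DMSO as baseline.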
# [10] = ATG_E_Box_CIS: Attagene CIS-FACTORIAL HepG2 Assay for human Enhancer Box (E-box) (AID 2282936); conditions: HepG2 E-box cis-reporter transcription, actives raise or lower the signal
# In short: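 First, HepG2 cells receive multiple cis-regulated reporter constructs by transient transfection. Next, chemicals are applied for 24 h. Finally, reporter mRNA is quantified via RT-PCR and capillary electrophoresis, with DMSO as baseline.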
# [11] = ATG_M_61_CIS: Attagene CIS-FACTORIAL HepG2 Assay for M61 Transcription Factor (Internal Marker) (AID 2282937); conditions: HepG2 Attagene CIS-FACTORIAL M61 internal marker reporter; actives raise or lower the signal
# In short: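 Endogenous transcription factor activity in HepG2 is read through transiently transfected cis-element reporter units. After 24 h dosing, RNA undergoes reverse transcription, PCR and primer extension with 6-FAM before capillary electrophoresis; DMSO-referenced bidirectional fit.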
# [12] = ATG_M_19_CIS: Attagene CIS-FACTORIAL HepG2 Assay for M19 Transcription Factor (Internal Marker) (AID 2282939); conditions: HepG2 Attagene CIS-FACTORIAL M19 internal marker reporter; actives raise or lower the signal
# In short: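 HepG2, MRTU transient transfection, 24 h dosing. Total RNA → RT-PCR → 6-FAM primer extension → HpaI digest → CE fluorescence. Bidirectional curve fit, DMSO negative control.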
# [13] = ATG_ERE_CIS: Attagene CIS-FACTORIAL HepG2 Assay for Estrogen Response Element (ERE) (AID 2282940); conditions: HepG2 ERE cis-reporter, Attagene RNA transcript; actives raise or lower the signal
# In short: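 After a 24 h chemical treatment, RNA from reporter-transfected HepG2 cells is reverse-transcribed, PCR-amplified and fluorescently labelled. Fragments separated by capillary electrophoresis give reporter signal; DMSO serves as negative control.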
# [14] = ATG_Ets_CIS: Attagene CIS-FACTORIAL HepG2 Assay for human Erythroblast Transformation Specific (ETS) (AID 2282941); conditions: HepG2 ETS cis-reporter transcription, actives raise or lower the signal
# In short: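 After transient cis-reporter transfection, HepG2 cells receive test chemical for 24 h. Reporter mRNA levels, measured by RT-PCR and capillary electrophoresis fluorescence, are analysed bidirectionally relative to the DMSO baseline.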
# [15] = biological target: Hepatocyte nuclear factor 3-beta (Homo sapiens) (UniProt Q9Y261); assay: ATG_FoxA2_CIS: Attagene CIS-FACTORIAL HepG2 Assay for human Forkhead box A2 (FOXA2) (AID 2282942); conditions: HepG2 cis-reporter transcription factor activity, 24 h; actives raise or lower the signal
# In short: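 Reporter transcript induction is measured by fluorescence after capillary electrophoresis of RT-PCR products from HepG2 cells exposed 24 h. Cis-regulated reporter units report endogenous factor activity; curves fitted both directions against DMSO.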
# [16] = ATG_FoxO_CIS: Attagene CIS-FACTORIAL HepG2 Assay for human Forkhead box O (FoxO) (AID 2282943); conditions: HepG2 Attagene cis-reporter, FoxO element, mRNA; actives raise or lower the signal
# In short: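 HepG2 cells transiently transfected with cis-element-driven reporter units report endogenous FoxO activity. After 24 h chemical exposure, reporter mRNA quantified by RT-PCR, fluorescent labeling, HpaI digestion and capillary electrophoresis; bidirectional fit versus DMSO.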
# [17] = ATG_GATA_CIS: Attagene CIS-FACTORIAL HepG2 Assay for human GATA Binding Protein (AID 2282944); conditions: HepG2 GATA cis-element reporter, Attagene multiplex mRNA; actives raise or lower the signal
# In short: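 Cells: HepG2, transiently transfected with cis-regulated reporter transcription units. Exposure: 24 h. Detection: RT-PCR plus capillary electrophoresis of FAM-labeled fragments. Analysis: bidirectional, DMSO as baseline.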
# [18] = ATG_GLI_CIS: Attagene CIS-FACTORIAL HepG2 Assay for human Zinc Finger Protein GLI1 (AID 2282945); conditions: HepG2, Attagene cis-factorial reporter mRNA, GLI element; actives raise or lower the signal
# In short: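 Transiently transfected HepG2 cells report endogenous transcription factor activity via cis-element-driven reporter units. After 24 h compound exposure, reporter mRNA was measured by RT-PCR with capillary electrophoresis; bidirectional fitting against DMSO baseline.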
# [19] = ATG_EGR_CIS: Attagene CIS-FACTORIAL HepG2 Assay for human Early Growth Response 1 (EGR1) (AID 2282938); conditions: HepG2 Attagene CIS-FACTORIAL EGR reporter mRNA; actives raise or lower the signal
# In short: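 Activity is taken as induction or loss of reporter mRNA versus DMSO, fitted bidirectionally. Transcripts from cis-regulated reporter units in transiently transfected HepG2 were measured after 24 h by RT-PCR with capillary electrophoresis.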
# Hepatocyte nuclear factor 3-beta (Homo sapiens), sequence (Q9Y261 whole entry, looked up): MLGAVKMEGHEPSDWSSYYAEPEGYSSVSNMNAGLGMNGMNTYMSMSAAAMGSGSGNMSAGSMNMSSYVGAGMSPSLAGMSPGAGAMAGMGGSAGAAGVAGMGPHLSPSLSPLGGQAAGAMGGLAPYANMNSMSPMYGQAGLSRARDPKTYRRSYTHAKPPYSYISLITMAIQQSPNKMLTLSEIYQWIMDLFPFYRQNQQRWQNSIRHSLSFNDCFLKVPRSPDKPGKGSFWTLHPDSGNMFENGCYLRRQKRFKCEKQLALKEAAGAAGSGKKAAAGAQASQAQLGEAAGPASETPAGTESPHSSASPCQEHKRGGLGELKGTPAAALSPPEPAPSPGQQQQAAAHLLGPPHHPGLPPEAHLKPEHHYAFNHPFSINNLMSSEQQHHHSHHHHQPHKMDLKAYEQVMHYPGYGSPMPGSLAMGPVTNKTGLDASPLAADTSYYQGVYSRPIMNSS
# Aryl hydrocarbon receptor (Homo sapiens), sequence (P35869 whole entry, looked up): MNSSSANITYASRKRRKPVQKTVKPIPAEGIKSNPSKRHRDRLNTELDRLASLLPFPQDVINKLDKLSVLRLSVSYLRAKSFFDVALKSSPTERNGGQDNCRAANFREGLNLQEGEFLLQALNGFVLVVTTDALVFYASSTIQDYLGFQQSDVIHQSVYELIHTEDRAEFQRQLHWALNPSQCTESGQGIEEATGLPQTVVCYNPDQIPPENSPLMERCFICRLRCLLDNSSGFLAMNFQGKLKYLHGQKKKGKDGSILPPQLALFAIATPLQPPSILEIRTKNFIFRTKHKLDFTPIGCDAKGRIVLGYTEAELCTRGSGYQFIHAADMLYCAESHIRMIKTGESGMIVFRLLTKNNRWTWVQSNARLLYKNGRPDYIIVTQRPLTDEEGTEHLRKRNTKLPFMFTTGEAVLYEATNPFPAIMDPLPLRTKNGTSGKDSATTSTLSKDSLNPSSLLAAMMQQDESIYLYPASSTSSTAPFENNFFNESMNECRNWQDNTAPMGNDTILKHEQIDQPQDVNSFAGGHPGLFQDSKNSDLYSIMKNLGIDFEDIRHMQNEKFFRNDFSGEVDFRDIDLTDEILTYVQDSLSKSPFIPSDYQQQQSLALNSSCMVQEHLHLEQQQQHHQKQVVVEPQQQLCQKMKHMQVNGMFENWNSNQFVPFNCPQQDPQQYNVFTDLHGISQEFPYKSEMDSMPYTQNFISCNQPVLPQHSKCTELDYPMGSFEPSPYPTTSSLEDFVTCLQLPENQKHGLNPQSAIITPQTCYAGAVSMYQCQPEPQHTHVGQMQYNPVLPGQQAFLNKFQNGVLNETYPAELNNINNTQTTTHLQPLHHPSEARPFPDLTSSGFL
# Transcription factor E2F1 (Homo sapiens), sequence (Q01094 whole entry, looked up): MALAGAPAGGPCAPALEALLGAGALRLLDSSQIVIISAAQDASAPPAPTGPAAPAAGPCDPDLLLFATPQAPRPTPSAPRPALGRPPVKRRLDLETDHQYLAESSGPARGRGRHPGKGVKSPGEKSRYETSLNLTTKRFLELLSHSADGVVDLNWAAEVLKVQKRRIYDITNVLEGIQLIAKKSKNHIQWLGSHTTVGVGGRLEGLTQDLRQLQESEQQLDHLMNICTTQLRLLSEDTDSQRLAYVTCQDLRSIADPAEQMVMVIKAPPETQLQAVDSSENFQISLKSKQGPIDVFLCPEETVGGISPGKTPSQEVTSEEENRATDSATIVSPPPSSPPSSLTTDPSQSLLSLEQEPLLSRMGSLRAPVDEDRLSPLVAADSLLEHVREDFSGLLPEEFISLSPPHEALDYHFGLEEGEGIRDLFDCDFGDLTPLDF
# CCAAT/enhancer-binding protein beta (Homo sapiens), sequence (P17676 whole entry, looked up): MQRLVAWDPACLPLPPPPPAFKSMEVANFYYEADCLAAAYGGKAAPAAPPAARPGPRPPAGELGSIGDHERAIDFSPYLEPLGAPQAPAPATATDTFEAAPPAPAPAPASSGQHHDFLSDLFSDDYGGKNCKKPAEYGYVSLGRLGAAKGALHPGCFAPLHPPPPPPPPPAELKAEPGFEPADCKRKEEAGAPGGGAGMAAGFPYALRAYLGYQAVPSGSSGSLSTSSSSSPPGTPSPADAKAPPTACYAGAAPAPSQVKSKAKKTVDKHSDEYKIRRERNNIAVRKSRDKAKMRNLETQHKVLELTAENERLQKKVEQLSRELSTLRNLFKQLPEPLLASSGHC
smiles,measurement,setting,value
NC(N)=NC(=O)c1nc(Cl)c(N)nc1N,outcome,[1],inactive
same,outcome,[2],inactive
same,outcome,[3],inactive
same,AC50,[4],149 µM (active)
same,outcome,[5],inactive
same,outcome,[6],inactive
same,outcome,[7],inactive
same,outcome,[8],inactive
same,outcome,[9],inactive
same,outcome,[10],inactive
same,outcome,[11],inactive
same,outcome,[12],inactive
same,outcome,[13],inactive
same,outcome,[14],inactive
same,outcome,[15],inactive
same,outcome,[16],inactive
same,outcome,[17],inactive
same,outcome,[18],inactive
CCC(C)(O)CCC=C(C)C (stereo not given),outcome,[1],inactive
same,outcome,[2],inactive
same,outcome,[3],inactive
same,outcome,[4],inactive
same,outcome,[5],inactive
same,outcome,[6],inactive
same,outcome,[7],inactive
same,outcome,[8],inactive
same,outcome,[9],inactive
same,outcome,[10],inactive
same,outcome,[19],inactive
same,outcome,[12],inactive
same,outcome,[13],inactive
same,outcome,[14],inactive
same,outcome,[15],inactive
same,outcome,[16],inactive
same,outcome,[17],inactive
same,outcome,[18],inactive
C=CC(=O)OCC(O)COc1ccccc1 (stereo not given),outcome,[1],inactive
same,outcome,[2],inactive
same,outcome,[3],inactive
same,AC50,[4],32 µM (active)
same,outcome,[5],inactive
same,outcome,[6],inactive
same,AC50,[7],26.8 µM (active)
same,AC50,[8],82.8 µM (active)
same,outcome,[9],inactive
same,AC50,[10],38.8 µM (active)
same,AC50,[19],64.3 µM (active)
same,outcome,[12],inactive
same,outcome,[13],inactive
same,outcome,[14],inactive
same,AC50,[16],25.2 µM (active)
same,outcome,[17],inactive
same,outcome,[18],inactive
C#C[C@]1(O)CC[C@H]2[C@@H]3CCC4=Cc5oncc5C[C@]4(C)[C@H]3CC[C@@]21C,AC50,[1],41.2 µM (active)
same,outcome,[2],inactive
same,outcome,[3],inactive
same,AC50,[4],14.5 µM (active)
same,outcome,[5],inactive
same,AC50,[6],26.2 µM (active)
same,outcome,[7],inactive
same,outcome,[8],inactive
same,AC50,[9],33.4 µM (active)
same,outcome,[11],inactive
same,AC50,[19],21.9 µM (active)
same,outcome,[12],inactive
same,AC50,[13],830 nM (active)
same,outcome,[15],inactive
same,AC50,[16],60.4 µM (active)
same,AC50,[17],54.6 µM (active)
same,AC50,[18],60.9 µM (active)

# From PubChem BioAssay (EPA / NIEHS)
